# PubChem BioAssay (NCI)
# Compounds without any hit were thinned out: in the full panel of roughly 83,000, 20% have a hit.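 The test compound was applied at a single concentration to cells in 96-well plates for 48 hours, and percent growth was recorded.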 A number with no mark means an inactive call. Active and inactive are the calls of the source. Rule for the calls: active = growth percent below 10; inactive = the rest.
# Tests used:
# Assay in all cases: NCI-60 one-dose screen, 48 h (100 = growth as untreated, 0 = no growth, -100 = all killed)
# Details in all cases: 10 µM unless noted
# NCI-H23 lung = system: NCI-H23 lung
# NCI-H322M lung = system: NCI-H322M lung
# HOP-62 NSCLC = system: HOP-62 NSCLC
# NCI-H460 lung = system: NCI-H460 lung
# HOP-92 NSCLC = system: HOP-92 NSCLC
# NCI-H522 lung = system: NCI-H522 lung
# A549/ATCC NSCLC = system: A549/ATCC NSCLC
# 786-0 renal = system: 786-0 renal
# COLO 205 colon = system: COLO 205 colon
# DU-145 prostate = system: DU-145 prostate
# K-562 leukemia = system: K-562 leukemia
# MDA-MB-231 breast = system: MDA-MB-231 breast
# RXF 393 renal = system: RXF 393 renal
# SF-268 CNS = system: SF-268 CNS
# SF-295 CNS = system: SF-295 CNS
# SF-539 CNS = system: SF-539 CNS
# UACC-257 melanoma = system: UACC-257 melanoma
# M14 melanoma = system: M14 melanoma
# HCT-15 colon = system: HCT-15 colon
# MALME-3M melanoma = system: MALME-3M melanoma
Compound,growth (NCI-H23 lung),growth (NCI-H322M lung),growth (HOP-62 NSCLC),growth (NCI-H460 lung),growth (HOP-92 NSCLC),growth (NCI-H522 lung),growth (A549/ATCC NSCLC),growth (786-0 renal),growth (COLO 205 colon),growth (DU-145 prostate),growth (K-562 leukemia),growth (MDA-MB-231 breast),growth (RXF 393 renal),growth (SF-268 CNS),growth (SF-295 CNS),growth (SF-539 CNS),growth (UACC-257 melanoma),growth (M14 melanoma),growth (HCT-15 colon),growth (MALME-3M melanoma)
Brc1ccc(Nc2nc3ccccc3nc2Nc2ccc(Br)cc2)cc1,-16.4% (active),-13.1% (active),-63.4% (active),2% (active),-25.9% (active),-54.1% (active),-6.83% (active),-30.2% (active),-96.2% (active),14.2%,-20% (active),-80.4% (active),-32.9% (active),3.08% (active),-75.6% (active),-8.61% (active),-43% (active),-60.7% (active),-21% (active),
COC(=O)/C(=C\c1c(C)[nH]c2ccccc12)S(=O)(=O)c1ccccc1,18.6%,47.5%,29.8%,-7.04% (active),21.5%,31.9%,23.7%,48%,31.8%,-53.4% (active),14.4%,90%,,2.87% (active),16.6%,-24.3% (active),29.4%,33.7%,23.8%,45.8%
CSc1nc2c(c(=O)[nH]1)N=C1c3ccccc3C(=O)C1C(c1ccc(F)cc1)N2 (centres undefined),83.7%,92.3%,63.6%,51.7%,58.3%,75.9%,56.3%,71.5%,53.4%,103%,62.8%,93.3%,,65.5%,-29% (active),68.7%,79.1%,43.4%,46.1%,56.1%
O=C(c1ccccc1)N(C(=S)NCCc1ccc(Cl)cc1)c1ccc(Cl)cc1,74.7%,75.9%,91.3%,80.1%,76.3%,92.1%,82.4%,57.2%,61.6%,29.3%,4.72% (active),91.7%,,33.2%,68.3%,36.9%,71.2%,71.2%,47.6%,
CN(O)c1nc(N(C)O)nc(N2CCOCC2)n1,66%,35.1%,34.5%,8.62% (active),52.4%,31.4%,33%,21%,3.87% (active),38.8%,9.56% (active),56%,,29.3%,-30.2% (active),38%,30%,16%,22.5%,48.5%
Cc1ccc(Nc2nc(N)c3ccccc3n2)cc1Cl,53.8%,73.5%,89%,56.8%,54.3%,41%,48.1%,80.9%,54.5%,45.9%,51.3%,27.2%,80.4%,78.5%,,81.5%,108%,80.3%,49.9%,
CCOC(=O)c1c2c(n3cccc(Cl)c13)C(=O)c1ncccc1C2=O,34.2%,26.5%,41.9%,10%,87.6%,81.3%,38.4%,73.9%,73.5%,45.8%,62.3%,24.9%,,41.1%,63.9%,77.2%,60.8%,22.6%,25.6%,42.7%
N#C/C(=C\c1c(-c2ccccc2)[nH]c2ccccc12)C(=O)c1ccccc1,47.9%,53.3%,43%,18.9%,77.5%,57.1%,50.2%,50.1%,25.6%,31.7%,21.6%,71.3%,,53.6%,37.1%,21.7%,61.6%,37.6%,42.1%,70.9%
COc1ccc(-c2nsc3c2NC(=O)CC3c2ccc3c(c2)OCCO3)cc1 (centres undefined),29%,74.8%,34.8%,6.65% (active),66.1%,-15.2% (active),28.9%,28.3%,-70.4% (active),5.37% (active),13.3%,,0.635% (active),55.4%,0.403% (active),-17% (active),76.2%,19.7%,14.6%,59.9%
Cc1ccc(C(=O)c2oc3ccc4c(C)cc(=O)oc4c3c2C)cc1,40.4%,63.1%,61.3%,3.14% (active),9.32% (active),25.7%,14.8%,57.3%,-59.7% (active),64.7%,11.7%,46.8%,37.2%,52.1%,4.06% (active),46.7%,-4.34% (active),42.5%,23%,
O=C1/C=C/[C@@H](O)[C@@H]2C[C@@H](O)C[C@H]2/C=C/CCCCO1,13%,33.2%,23.8%,7.12% (active),-3.95% (active),19.4%,23.1%,3.17% (active),-49.7% (active),19.3%,13.7%,-21.2% (active),,11.7%,21.9%,17.8%,9.88% (active),30.2%,19.8%,13.8%
CN(CCc1ccccc1)C(=S)N(C(=O)c1ccc([N+](=O)[O-])cc1)c1ccc(Cl)cc1,97.5%,102%,102%,102%,67%,100%,98.2%,88%,109%,73.1%,40.6%,101%,,91.7%,110%,92.6%,101%,94.8%,83.9%,
O=c1nc2sc3nc4ccccc4cc3cc-2s1,101%,106%,104%,106%,125%,122%,117%,103%,127%,114%,,108%,117%,132%,104%,101%,98.8%,100%,104%,116%
COc1ccc(C2Nc3nc(OC)n(C)c(=O)c3N=C3c4ccccc4C(=O)C32)cc1 (centres undefined),100%,106%,91.1%,97%,81.9%,94.8%,106%,98.1%,104%,89.2%,83.8%,92.2%,,81%,6.96% (active),89.8%,127%,92.4%,,117%
O=C(CCN1C(=O)c2ccccc2C1=O)Nc1ccc(Cl)cc1,66.4%,82.2%,54.8%,44.1%,64.3%,66.3%,79.2%,65.8%,118%,67.2%,60.7%,114%,,73.6%,28.4%,86.5%,98.2%,92.7%,61.7%,
O=C(Cc1ccccc1)NC(c1ccc(Cl)cc1)c1c(O)ccc2ccccc12 (centres undefined),4.5% (active),15.4%,30.9%,5.44% (active),-19.9% (active),-8.23% (active),9.06% (active),26%,-38.6% (active),33.6%,8.85% (active),-15.7% (active),-6.64% (active),29.2%,-36.4% (active),40%,-9.13% (active),16.3%,15.4%,
